# In the library only some 27% were active in any assay of this set; here they are far more common.
# CYP2C19 inh: blockers of cytochrome P450 2C19 activity – biochemical, luminescence, ADME assay, primary screen; P33261; CYP2C19 Supersomes, luciferin-H EGE luminescence, 30 min; inhibition, % at 5 µM; hit rate 21% among 96,000;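 active = CYP2C19 inhibition above a set limit at 5 µM in the primary screen, cut at about 50% in these data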;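 also: plate controls were negative control wells for no effect and 2.5 mM tranylcypromine positive control for full effect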
# CYP2C9 inhib: blockers of cytochrome P450 2C9 activity – biochemical, luminescence, ADME assay, primary screen; inhibition, % at 5 µM; hit rate 20% among 96,000; P11712; CYP2C9 Supersomes, luciferin-H conversion;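 active = blocking of liver enzyme CYP2C9 beyond about 50% at 5 µM, limit read from the data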
# Cav32 inh: Cav3.2 calcium influx blockers – cell-based, Fluo-4 calcium fluorescence, FDSS, MLSMR library, primary screen; hit rate 4% among 100,000; AID 449739, 2010; B-score at 10 µM; Cav3.2-expressing cells; active compounds read low; Voltage-dependent T-type calcium channel subunit alpha-1H (Homo sapiens), O95180;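 active = single-dose well whose peak fluorescence ratio is a statistical outlier from its plate by either plate-standardised score or position-corrected B-score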
# CYP2C9 activ: human CYP2C9 activators, primary screen, biochemical, luminescence. hit rate 1.4% among 96,000. recombinant CYP2C9, luciferin-H conversion; active compounds read high; factor 1 = untreated enzyme, 0 = blocked. Cytochrome P450 2C9 (Homo sapiens), P11712. activation factor at 5 µM. AID 1024, 2008;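 active = activation factor of 2 or more for CYP2C9 at a 5 µM dose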;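 also: 0 = sulfaphenazole-blocked wells and 1 = vehicle-only wells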
# CYP2C19 act: human CYP2C19 activators, primary screen, biochemical, luminescence. activation factor at 5 µM. 96,000 tested, under 10 active. recombinant CYP2C19, luciferin-H EGE luminescence; active compounds read high; 0 = fully inhibited enzyme, 1 = untreated enzyme;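 active = activation factor of at least 2 at 5 µM in the primary screen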;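 also: 0 = wells with 2.5 mM tranylcypromine and 1 = vehicle-only wells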
# Numbers without * were called inactive; . = not tested or not shown.
SMILES,CYP2C19 inh,CYP2C9 inhib,Cav32 inh,CYP2C9 activ,CYP2C19 act
CC(C)(C)C(=O)N1CCN(c2ccc([N+](=O)[O-])c(NCC3CCCO3)c2)CC1 (stereo not given),9,22,0.57,0.8,0.9
Cc1cccc2cc(COC(=O)C(C)(C)C)c(=O)[nH]c12,20,-33,0.52,1.3,0.8
CCOC(=O)CNC1CC(=O)N(c2cccc(Cl)c2)C1=O (stereo not given),14,9,-0.43,0.9,0.9
CSCC[C@H](NC(=O)OC(C)(C)C)c1nnc(SCC=C(C)C)o1,51*,57*,-1.3,0.4,0.5
COc1ccccc1C1CC(c2ccc(F)cc2)Nc2ncnn21 (stereo not given),42,-6,.,1.1,0.6
CCOC(=O)Cc1csc(NC(=O)CN(C)S(=O)(=O)c2cccc3cccnc23)n1,90*,92*,-2.2,0.1,0.1
COc1c2c(nc3occc13)C(CCC(C)(C)O)(OC)C(O)CC2 (stereo not given),56*,54*,-1,0.5,0.4
COC(=O)C1=C(N)Oc2cc(C)n(Cc3ccncc3)c(=O)c2C1c1cccnc1 (stereo not given),.,.,0.91,.,.
NC(=O)c1ccc(-n2nnnc2SCc2ccccc2)cc1,87*,46,0.61,0.5,0.1
O=C(NCCC1=CCCCC1)c1cnc2n(c1=O)CCS2,.,.,-0.21,.,.
Cc1cc(C)n(CC(O)Cn2c3ccccc3c3ccccc32)n1 (stereo not given),82*,61*,-4.1,0.4,0.2
O=C(Nc1cccc(C(F)(F)F)c1)c1ccc2nc(-c3ccco3)c(-c3ccco3)nc2c1,34,49,-4.8*,0.5,0.7
COc1cc(C)c(CN2CCCCC2CO)cc1C (stereo not given),18,0,0.33,1,0.8
CC1CC(N(C(=O)c2ccco2)c2ccccc2)c2ccccc2N1 (stereo not given),84*,96*,-4.3*,0,0.2
COc1ccc(-c2nnn(CC(=O)N(Cc3ccccc3Cl)C(C(=O)NCC3CCCO3)c3ccco3)n2)cc1OC (stereo not given),19,92*,-1,0.1,0.8
CN(C)S(=O)(=O)c1ccc(-c2cn3ccccc3n2)cc1,12,54*,1.7,0.5,0.9
CCc1nnc(NC(=O)c2ccc(S(=O)(=O)NCC(C)C)cc2)s1,-2,-5,-0.16,1,1
CCOC(=O)C1CCN(C(=O)c2ccc(Br)o2)CC1,82*,70*,-0.99,0.3,0.2
CC(=O)Nc1ccc(NC(=S)Nc2ccccc2)cc1,36,3,0.33,1,0.6
CCCCNC(=O)CN(c1cccc(Br)c1)S(C)(=O)=O,.,.,0.74,.,.
COc1ccc(Cc2nn3c(-c4cc(OC)c(OC)c(OC)c4)nnc3s2)cc1,69*,75*,-0.053,0.3,0.3
COc1ccc(CC(=O)Nc2ccc(S(=O)(=O)Nc3nc(C)cc(C)n3)cc2)cc1,-26,7,0.16,0.9,1.3
O=C(Cn1cnc2ccccc2c1=O)Nc1cccc(-c2nnc3n2CCCCC3)c1,57*,49,.,0.5,0.4
COc1ccccc1N1CCN(C(=O)CSc2ncccc2-c2nc3ccccc3[nH]2)CC1,74*,58*,-0.84,0.4,0.3
Cc1cc(C)c2cc(CN(CCO)C(=O)Nc3ccc(F)cc3)c(=O)[nH]c2c1,74*,38,-1.2,0.6,0.3
SMILES,CYP2C19 inh,CYP2C9 inhib,Cav32 inh,CYP2C9 activ,CYP2C19 act
CCCCc1ccc(NC(=O)N[C@H](C(=O)O)C(C)CC)cc1 (stereo not given in full),-2,46,-0.36,0.5,1
CCCCn1c(CCn2nc(C)c(Br)c2C)n[nH]c1=S,90*,49,0.095,0.5,0.1
COc1ccc(C2CNC(=O)C2)cc1OC1CCCC1 (stereo not given),.,.,0.42,.,.
CC(C)(C)n1cnc2cc(NS(=O)(=O)c3ccccc3)ccc21,79*,28,.,0.7,0.2
CCOc1cc(NC(=S)NCCCN2CCOCC2)c(OCC)cc1NC(=O)CC(C)C,31,6,-0.056,0.9,0.7
O=C(COc1ccc(Br)cc1)c1ccc2c(c1)CCCC2,52*,-62,-0.0033,1.6,0.5
